Among the data in PubChem BioAssay (NCI) are growth values, retold here.

Structures are written as SMILES. About 83,000 compounds went through this panel and 20% of them were active in at least one assay; those are over-represented in the sample as a whole.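 48-hour exposure, single concentration, 96-well plates; percent growth endpoint where 0 means no net growth. Active: below 10.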 A number with no mark means an inactive call. Active and inactive are the calls of the source.

Some test systems named below: HCT-15 colon; HT29 colon; SNB-75 CNS; SNB-19 CNS; U251 CNS; PC-3 prostate; SK-MEL-5 melanoma; UACC-62 melanoma; LOX IMVI melanoma; SK-MEL-28 melanoma; SK-MEL-2 melanoma; EKVX NSCLC; SN12C renal; UO-31 renal; TK-10 renal; ACHN renal; CAKI-1 renal; A498 renal; MOLT-4 leukemia; CCRF-CEM leukemia.
Holding throughout (experiment): NCI-60 one-dose screen, 48 h (100 = growth as untreated, 0 = no growth, -100 = all killed)
Holding throughout (conditions): 10 µM unless noted

Regarding `CCN1C(=O)N(CC)C2C1NN=c1s/c(=C3\C(=O)N(C4CCCC4)c4ccccc43)c(=O)n12` (stereo unspecified), the growth is 15.8% with HCT-15 colon; 1.3% (active) in the experiment with HT29 colon; -21.9% (active) in the experiment on SNB-75 CNS; 34.9% in the experiment with SNB-19 CNS; 18.3% in the experiment on U251 CNS; 25.3% with PC-3 prostate. Besides, the growth with SK-MEL-5 melanoma was 12.7%; in the experiment on UACC-62 melanoma, 34.9%; with LOX IMVI melanoma, 30.3%; with SK-MEL-28 melanoma, 57.9%; with SK-MEL-2 melanoma, 41.3%; with EKVX NSCLC, 56.1%. For the same compound, the growth with SN12C renal was 31.6%; in the experiment on UO-31 renal it was 37.2%; in the experiment on TK-10 renal it was 24.4%; in the experiment with ACHN renal, 31.9%; in the experiment on CAKI-1 renal, 32.1%; in the experiment with A498 renal, -25.9% (active). For the same compound, the growth with MOLT-4 leukemia is 7.37% (active).
As to `COc1cccc2cc(-c3cc4ccccc4[nH]3)/c(=N/C(=S)Nc3ccccc3)oc12`, the growth with HCT-15 colon is 89.2%; in the experiment on HT29 colon, 81.8%; in the experiment with SNB-75 CNS, -45.3% (active); in the experiment on SNB-19 CNS it was 66.1%; in the experiment on U251 CNS it was 77%; with PC-3 prostate, 68.8%. The growth in the experiment on SK-MEL-5 melanoma is 76.1%; in the experiment on UACC-62 melanoma, 76%; with LOX IMVI melanoma, 80%; in the experiment on SK-MEL-28 melanoma, 80.1%; in the experiment on SK-MEL-2 melanoma, 91.5%; in the experiment with EKVX NSCLC, 87.3%. Further, the growth was 80.6% in the experiment on SN12C renal; 81.5% in the experiment on UO-31 renal; 102% in the experiment on TK-10 renal; 41.2% with ACHN renal; 41% with CAKI-1 renal; 92.4% in the experiment on A498 renal. For the same compound, the growth in the experiment with MOLT-4 leukemia is 105%.
For the compound `O=S(=O)(NCCCNc1cc(-c2cn(-c3ccccc3)nc2-c2cccc(O)c2)ccn1)c1ccc(C(F)(F)F)cc1`, the growth in the experiment with HCT-15 colon is 5.17% (active); with HT29 colon, 2.83% (active); with SNB-75 CNS, 31.5%; in the experiment on SNB-19 CNS, 51.4%; in the experiment on U251 CNS, 36.8%; in the experiment on PC-3 prostate, 13.7%. The growth in the experiment on SK-MEL-5 melanoma is 8.74% (active); in the experiment on UACC-62 melanoma, 27.4%; with LOX IMVI melanoma, 27.4%; in the experiment with SK-MEL-28 melanoma, 21.7%; in the experiment with SK-MEL-2 melanoma, 72.7%; in the experiment on EKVX NSCLC it was 40.8%. In addition, the growth with SN12C renal is 50.1%; in the experiment with UO-31 renal, 24.9%; in the experiment on TK-10 renal it was 77.7%; in the experiment on ACHN renal, 31.5%; in the experiment on CAKI-1 renal, 34.7%; in the experiment with A498 renal, 57.2%. In addition, in the experiment on MOLT-4 leukemia, the growth is 16%.
Turning to `CCCCCC/C=C\CCCCCCCCOc1ccc(CCOP(=O)(O)OCC[N+](C)(C)C)cc1`, the growth in the experiment with HCT-15 colon was 85%; in the experiment with HT29 colon it was 30.2%; with SNB-75 CNS, 75.3%; with SNB-19 CNS it was 39.4%; in the experiment on U251 CNS, 27.5%; in the experiment with PC-3 prostate, 14.8%. For the same compound, the growth with SK-MEL-5 melanoma is 84.9%; in the experiment with UACC-62 melanoma, 71.1%; in the experiment on LOX IMVI melanoma it was 81.3%; in the experiment with SK-MEL-28 melanoma, 95.5%; in the experiment on SK-MEL-2 melanoma, 91%; with EKVX NSCLC, 95.3%. Further, the growth is 91.4% in the experiment on SN12C renal; 83.2% with UO-31 renal; 23.5% in the experiment on TK-10 renal; 91.7% in the experiment on ACHN renal; 36.9% in the experiment on CAKI-1 renal; 95.6% in the experiment with A498 renal. Also, the growth with MOLT-4 leukemia was 54.1%.
As for `O=C1C2=C(C(=O)c3c(O)ccc(O)c31)N(c1cccnc1)Cc1ccccc1O2`, the growth is -32.8% (active) with HCT-15 colon; -60.4% (active) in the experiment on HT29 colon; 22.1% in the experiment on SNB-75 CNS; 5.25% (active) in the experiment on SNB-19 CNS; 2.04% (active) in the experiment on U251 CNS; -31.7% (active) in the experiment on PC-3 prostate. Further, the growth with SK-MEL-5 melanoma is 11.4%; in the experiment on UACC-62 melanoma, -76.5% (active); in the experiment with LOX IMVI melanoma, -64.6% (active); in the experiment with SK-MEL-28 melanoma, -72% (active); in the experiment with SK-MEL-2 melanoma, -42.6% (active); in the experiment on EKVX NSCLC, 2.08% (active). Further, the growth was -43.8% (active) with SN12C renal; -83.5% (active) with UO-31 renal; -99.2% (active) in the experiment on TK-10 renal; -85.4% (active) with ACHN renal; -96.2% (active) in the experiment with CAKI-1 renal; 99% in the experiment on A498 renal. Besides, the figures for the growth with CCRF-CEM leukemia and in the experiment with MOLT-4 leukemia were -1.32% (active) and -18.5% (active), respectively.
`COc1ccc(N=C2NN=C(c3ccc(F)cc3)CS2)cc1OC`: the growth with HCT-15 colon is 96.5%; in the experiment on HT29 colon, 100%; in the experiment on SNB-75 CNS, 123%; in the experiment with SNB-19 CNS it was 94.3%; in the experiment with U251 CNS, 87.4%; in the experiment with PC-3 prostate, 93.2%. In addition, the growth in the experiment on SK-MEL-5 melanoma is 86.8%; in the experiment with UACC-62 melanoma, 86.6%; in the experiment with LOX IMVI melanoma, 85.5%; in the experiment with SK-MEL-28 melanoma it was 114%; in the experiment on SK-MEL-2 melanoma, 66.4%; with EKVX NSCLC, 99%. The growth is 98.1% in the experiment on SN12C renal; 44.2% in the experiment on UO-31 renal; 89.8% in the experiment with TK-10 renal; 93.7% in the experiment with ACHN renal; 84.9% in the experiment with CAKI-1 renal; 86.1% with A498 renal. In addition, the figures for the growth with CCRF-CEM leukemia and with MOLT-4 leukemia were 81.8% and 73.4%, respectively.
For the compound `c1ccc2c(c1)Oc1ccccc1C2C1c2ccccc2Oc2ccccc21`, the growth in the experiment with HCT-15 colon was 93.3%; with HT29 colon it was 82.8%; with SNB-75 CNS it was 86.2%; with SNB-19 CNS it was 97.1%; in the experiment on U251 CNS, 99.3%; in the experiment with PC-3 prostate it was 85.7%. In addition, the growth was 100% in the experiment on SK-MEL-5 melanoma; 86.7% in the experiment with UACC-62 melanoma; 86.5% with LOX IMVI melanoma; 110% in the experiment with SK-MEL-28 melanoma; 92.6% in the experiment with SK-MEL-2 melanoma; 84.9% in the experiment with EKVX NSCLC. Also, the growth in the experiment with SN12C renal is 101%; with UO-31 renal, 73.5%; with TK-10 renal it was 93.4%; in the experiment with ACHN renal it was 87.7%; with CAKI-1 renal, 74.5%; with A498 renal it was 91.8%. The growth was 98.3% with CCRF-CEM leukemia and 79.5% in the experiment on MOLT-4 leukemia.
Turning to `CCSc1nnc(NC(=O)COc2ccc(Cl)cc2C)s1`, the growth in the experiment with HCT-15 colon was 102%; with HT29 colon, 115%; with SNB-75 CNS, 110%; with SNB-19 CNS, 95.2%; in the experiment on U251 CNS, 99.4%; with PC-3 prostate it was 104%. Moreover, the growth in the experiment on SK-MEL-5 melanoma was 97.3%; with UACC-62 melanoma it was 98.7%; with LOX IMVI melanoma it was 93.8%; in the experiment with SK-MEL-28 melanoma, 114%; in the experiment on SK-MEL-2 melanoma, 48.6%; in the experiment on EKVX NSCLC it was 102%. Also, the growth was 101% in the experiment on SN12C renal; 46.2% in the experiment with UO-31 renal; 116% with TK-10 renal; 96.5% with ACHN renal; 85.8% in the experiment on CAKI-1 renal; 109% in the experiment with A498 renal. Further, the growth in the experiment with CCRF-CEM leukemia is 99.1%; in the experiment with MOLT-4 leukemia, 95.6%.
